Bioassay records deposited in PubChem BioAssay by National Center for Advancing Translational Sciences (NCATS).
DRD3 agonist = activates the human D3 dopamine receptor | AID 652048 | hit rate 0.58% among 410,000 | P35462 | D3R DiscoveRx beta-arrestin cells, luminescence, 90 min | max activation, %; in the data active = max activation above about 30%; also: 0% is about no effect
Target sequence (P35462 whole entry, looked up): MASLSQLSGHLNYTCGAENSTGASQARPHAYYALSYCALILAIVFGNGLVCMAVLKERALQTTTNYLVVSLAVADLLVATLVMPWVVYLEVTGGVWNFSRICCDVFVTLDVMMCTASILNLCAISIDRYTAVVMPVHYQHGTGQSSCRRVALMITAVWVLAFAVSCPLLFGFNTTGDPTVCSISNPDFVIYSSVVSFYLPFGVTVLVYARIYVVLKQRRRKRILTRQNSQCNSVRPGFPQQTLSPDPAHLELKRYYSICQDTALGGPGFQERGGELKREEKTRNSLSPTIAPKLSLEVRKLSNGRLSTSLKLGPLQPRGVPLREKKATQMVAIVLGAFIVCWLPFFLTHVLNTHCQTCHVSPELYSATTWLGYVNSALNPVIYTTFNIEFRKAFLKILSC
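Cells at 1500/well, incubated overnight, then treated with pinned compounds (dopamine as control) for 90 min at 37 degrees C. DiscoveRx reagent added for 30 - 60 minutes at room temperature; luminescence read.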
SW480 rereplic = inducers of DNA re-replication in SW480 colon cancer cells; SW480 DNA re-replication, Hoechst DNA content imaging, 48 h; Potency, µM (doses to about 46.1 µM), without a hit: top-dose re-replication activation, usual class: activators; hit rate 1.8% among 340,000; also: potency is read from the fitted curve at half-maximal effect; % of control where 0% means no effect; nearly all actives have a fitted effect of over 55% in size
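Readout is total intensity of Hoechst-stained nuclei, excited at 405 nm and collected at 500-530 nm. Compound treatment lasted 48 hr at 37 C in 5% CO2 before staining.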
D3 antag = D3 dopamine receptor (human) antagonism | max response, negative = inhibition, % | D3R cells, DiscoveRx beta-arrestin luminescence, antagonist mode; active compounds read low | AID 652054 | hit rate 2.5% among 360,000; in the data active = max response below about -50%; inconclusive = no clear call, values can overlap the other calls; also: % is scaled to controls: 0 for no effect and ±100 for the full control effect
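Cells expressing the human receptor were seeded at 1500 cells/well, incubated overnight at 37 degrees C in 5% CO2, then exposed to library compounds with dopamine controls for 90 minutes at 37 degrees C before luminescent detection.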
KB-3-1 cytotox = kills parental KB-3-1 adenocarcinoma cells; hit rate 1.4% among 400,000; KB-3-1 viability, CellTiter-Glo ATP luminescence, 72 h; Potency, µM (top dose mostly 46.1 µM), hits mostly cytotoxic; AID 1347075; also: potency is read from the fitted curve at half-maximal effect; % is scaled to controls: 0 for no effect and ±100 for the full control effect; nearly all actives have a fitted effect of over 60% in size
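Viability of parental KB-3-1 cells, measured by CellTiter-Glo luminescence, followed a 72 h incubation at 37 °C with pinned compounds in phenol-red-free DMEM containing 10% FBS.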
KB-V1 MDR tox = KB-V1 MDR subline cytotoxicity | Potency, µM (highest dose often 46.1 µM), hits mostly cytotoxic | hit rate 3.4% among 400,000 | KB-V1 MDR cells viability, CellTiter-Glo, 72 h; also: potency is read from the fitted curve at half-maximal effect; % is scaled to controls: 0 for no effect and ±100 for the full control effect; nearly all actives have a fitted effect of over 60% in size
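In this primary screen, KB-V1 cells overexpressing P-gp are incubated with library compounds (lowest to highest concentration) for 72 h at 37 degrees C before a luminescent ATP viability read.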
MCF10A rereplic = induces DNA re-replication in MCF 10a normal breast cells; MCF 10A DNA re-replication, Hoechst nuclear intensity, 48 h; Potency, µM (titrated, usually from 46.1 µM), for the others: at the top dose activity, positive = re-replication, actives largely listed as activators; hit rate 2.9% among 350,000; also: potency is read from the fitted curve at half-maximal effect; % of control where 0% means no effect; nearly all actives have a fitted effect of over 50% in size
The depositor's hits bear a star; ! = not confirmed by another sample; [ ] = dose if it differs, or a comment. An excerpt weighted towards active compounds, which were near 8.9% of everything screened. Unless noted, calls follow the shape of the dose curve; as a rule, active = well fitted curve in the direction sought with a large enough effect; inconclusive = small, poorly fitted or top-dose-only effect, or another doubt; inactive = no such curve, though single readings can be large; an effect the other way counts as inactive or inconclusive.

What do the screens show for `CCn1cc2nc(SCc3ccc(F)cc3)n(Cc3ccc(Cl)cc3)c(=O)c2n1`?
DRD3 agonist: -4; KB-3-1 cytotox: inactive; KB-V1 MDR tox: inactive

How did CC1CCCN(C(=O)Cn2ncc3c([nH]c4ccccc43)c2=O)C1 (stereo unspecified) do in these assays?
DRD3 agonist: 8; KB-3-1 cytotox: inactive; KB-V1 MDR tox: inactive

Results for COc1ccc(C(=O)N[C@H](C(=O)NC2CCCCC2)C(C)C)cc1 ?
DRD3 agonist: -8; SW480 rereplic: 1%; D3 antag: -15; KB-3-1 cytotox: inactive; KB-V1 MDR tox: inactive; MCF10A rereplic: 1%

How did CC(CN1CCCC1)OC(=O)c1ccc(Br)cc1 (stereo unspecified) do in these assays?
DRD3 agonist: -20; SW480 rereplic: -4%; D3 antag: -67*; KB-3-1 cytotox: inactive; KB-V1 MDR tox: inactive; MCF10A rereplic: 5%

What do the screens show for `CC(C)(C)c1ccc(C(=O)Nc2ccc(NC(=O)c3ccco3)cc2)cc1`?
DRD3 agonist: -4; SW480 rereplic: inconclusive; D3 antag: 7; KB-3-1 cytotox: inactive; KB-V1 MDR tox: inactive; MCF10A rereplic: 13µM*

How did CC(=O)Nc1ccc(C=NNC(=O)CCCC(=O)NN=Cc2ccc(NC(C)=O)cc2)cc1 do in these assays?
DRD3 agonist: -5; SW480 rereplic: -1%; D3 antag: inconclusive; KB-3-1 cytotox: inactive; KB-V1 MDR tox: inactive; MCF10A rereplic: -3%

How did COc1ccc(CNc2ccc(Br)cc2)cc1 do in these assays?
DRD3 agonist: 0; SW480 rereplic: -17%; D3 antag: -1; KB-3-1 cytotox: inactive; KB-V1 MDR tox: inactive; MCF10A rereplic: 9%

How did COc1cc(Cl)c(C)cc1NC(=O)c1cnn(-c2ccc(F)cc2F)c1C1CCN(C(=O)OC(C)(C)C)CC1 do in these assays?
DRD3 agonist: 1; KB-3-1 cytotox: inactive; KB-V1 MDR tox: inactive

How did Cc1cc(N2CCN(C/C=C/c3ccccc3)CC2)n2ncnc2n1 do in these assays?
DRD3 agonist: -6; SW480 rereplic: -11%; D3 antag: 13; KB-3-1 cytotox: inactive; KB-V1 MDR tox: 9.2µM*; MCF10A rereplic: -7%

How did CC(=O)c1ccc(OCCCC(=O)NC2CCCc3ccccc32)cc1 (stereo unspecified) do in these assays?
DRD3 agonist: 1; SW480 rereplic: -73%; D3 antag: 0; KB-3-1 cytotox: inactive; KB-V1 MDR tox: 16µM*; MCF10A rereplic: -5%

What do the screens show for `COc1cc(C(=O)N2CCN(c3ccccc3OC)CC2)c([N+](=O)[O-])cc1OC`?
DRD3 agonist: 0; SW480 rereplic: inconclusive; D3 antag: 8; KB-3-1 cytotox: inconclusive; KB-V1 MDR tox: inconclusive; MCF10A rereplic: 23%

Results for CN(C)CCNc1ccc(-c2nn(C)c(=O)c3ccccc23)cc1[N+](=O)[O-] ?
DRD3 agonist: -4; SW480 rereplic: -4%; D3 antag: -2; KB-3-1 cytotox: inconclusive; KB-V1 MDR tox: 23µM*; MCF10A rereplic: -1%

How did Cn1nnnc1SCC(=O)Nc1nc(-c2ccccc2)c(-c2ccccc2)o1 do in these assays?
DRD3 agonist: -7; SW480 rereplic: 0%; D3 antag: -53*; KB-3-1 cytotox: inactive; KB-V1 MDR tox: inactive; MCF10A rereplic: inconclusive

What do the screens show for `N=c1c2c(n(Cc3ccc(Br)cc3)c3c1CCC3)CCCC2`?
DRD3 agonist: 1; SW480 rereplic: -2%; D3 antag: 7; KB-3-1 cytotox: 0.65µM*; KB-V1 MDR tox: inactive; MCF10A rereplic: inconclusive

What do the screens show for `COc1cc(OC)nc(Oc2cc(/C=N/O)ccc2OC)n1`?
DRD3 agonist: 0; SW480 rereplic: 12µM*; D3 antag: 1; KB-3-1 cytotox: inconclusive; KB-V1 MDR tox: inconclusive; MCF10A rereplic: inconclusive

Results for CCC(=O)c1ccc(OCC(O)CNC2CCCC2)cc1 (stereo unspecified) ?
DRD3 agonist: -12; SW480 rereplic: inconclusive; D3 antag: -14; KB-3-1 cytotox: inactive; KB-V1 MDR tox: inactive; MCF10A rereplic: inconclusive

Results for O=C(CCN1C(=O)S/C(=C\c2cccs2)C1=O)Nc1nccs1 ?
DRD3 agonist: 4; SW480 rereplic: -6%; D3 antag: -11; KB-3-1 cytotox: inactive; KB-V1 MDR tox: inactive; MCF10A rereplic: -5%

How did CCOc1ccc2oc(C(=O)OCC(=O)NC3CC3)c(C)c2c1 do in these assays?
DRD3 agonist: 4; SW480 rereplic: -6%; D3 antag: -18; KB-3-1 cytotox: inactive; KB-V1 MDR tox: inactive; MCF10A rereplic: 7%

Results for CCc1nn(-c2ccccc2)c2c1-c1cc(OC)c(OC)cc1C1(N2)C(=O)Nc2ccccc21 (stereo unspecified) ?
DRD3 agonist: 15; SW480 rereplic: inconclusive; D3 antag: -1; KB-3-1 cytotox: inactive; KB-V1 MDR tox: inconclusive; MCF10A rereplic: 21µM*

How did COc1cccc(CNc2ccc(S(N)(=O)=O)cc2)c1OCc1ccccc1F do in these assays?
DRD3 agonist: -1; SW480 rereplic: 5%; D3 antag: -15; KB-3-1 cytotox: inconclusive; KB-V1 MDR tox: 21µM*; MCF10A rereplic: 17%

How did O=C(CCN1C(=O)/C(=C/c2ccccc2)SC1=S)N1CCCCCC1 do in these assays?
DRD3 agonist: 0; SW480 rereplic: inconclusive; D3 antag: 5; KB-3-1 cytotox: inconclusive; KB-V1 MDR tox: inconclusive; MCF10A rereplic: inconclusive

How did C=CCN(CC=C)C(=O)c1ccc(OC2CCN(S(=O)(=O)N(C)C)CC2)cc1 do in these assays?
DRD3 agonist: 0; SW480 rereplic: -3%; D3 antag: 10; KB-3-1 cytotox: inconclusive; KB-V1 MDR tox: 21µM*; MCF10A rereplic: -2%

What do the screens show for `CCc1[nH]nc2c1C(c1ccsc1)C(C#N)=C(N)O2` (stereo unspecified)?
DRD3 agonist: -1; SW480 rereplic: -6%; D3 antag: -11; KB-3-1 cytotox: inconclusive; KB-V1 MDR tox: inactive; MCF10A rereplic: 7%

What do the screens show for `COc1ccc(-c2[nH]nc3oc(=O)c(CCO)c(C)c23)cc1`?
DRD3 agonist: -11; SW480 rereplic: 4%; D3 antag: -6; KB-3-1 cytotox: inactive; KB-V1 MDR tox: inactive; MCF10A rereplic: 11%

Results for c1ccc(Oc2c3ccccc3nc3ccccc23)cc1 ?
DRD3 agonist: -24; SW480 rereplic: inconclusive; D3 antag: -18; KB-3-1 cytotox: inconclusive; KB-V1 MDR tox: inconclusive; MCF10A rereplic: 18µM*

What do the screens show for `O=C1CCC[C@@H]2Cc3nc4cc5c(cc4cc3[C@@H]3CCN1[C@H]23)OCO5`?
DRD3 agonist: -12; SW480 rereplic: -19%; D3 antag: -25; KB-3-1 cytotox: inactive; KB-V1 MDR tox: 18µM*!; MCF10A rereplic: -3%

What do the screens show for `COc1cccc(/C=N/NC(=O)c2cc(-c3cccn3C)n[nH]2)c1`?
DRD3 agonist: -8; SW480 rereplic: 2%; D3 antag: -51*; KB-3-1 cytotox: inconclusive; KB-V1 MDR tox: inconclusive; MCF10A rereplic: 2%
